Results from PubChem BioAssay (NCI).
The panel holds about 83,000 compounds, 20% with a hit somewhere; the sample as a whole holds those more often.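 In brief: 96-well plates, 48 h treatment, single concentration, percent growth endpoint.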 Active and inactive are the calls of the source. How the source made its calls: active means growth percent below 10; inactive means the rest.

What was measured:
Experiment in all cases: NCI-60 one-dose screen, 48 h (100 = growth as untreated, 0 = no growth, -100 = all killed)
DU-145 prostate = conditions: 10 µM
K-562 leukemia = conditions: 10 µM
MALME-3M melanoma = conditions: 10 µM
MDA-MB-231 breast = conditions: 10 µM
RXF 393 renal = conditions: 10 µM
SF-268 CNS = conditions: 10 µM
SF-539 CNS = conditions: 10 µM
UACC-257 melanoma = conditions: 10 µM
HCT-15 colon = conditions: 10 µM
HT29 colon = conditions: 10 µM
SNB-75 CNS = conditions: 10 µM
SNB-19 CNS = conditions: 10 µM
U251 CNS = conditions: 10 µM
PC-3 prostate = conditions: 10 µM
SK-MEL-5 melanoma = conditions: 10 µM
UACC-62 melanoma = conditions: 10 µM unless noted
LOX IMVI melanoma = conditions: 10 µM
SK-MEL-28 melanoma = conditions: 10 µM
M14 melanoma = conditions: 10 µM
SF-295 CNS = conditions: 10 µM

Measured: growth

c1ccc(Sc2ccccc2)cc1
inactive: DU-145 prostate 105% | K-562 leukemia 112% | MALME-3M melanoma 94.4% | MDA-MB-231 breast 109% | RXF 393 renal 114% | SF-268 CNS 97% | SF-539 CNS 103% | UACC-257 melanoma 88.3% | HCT-15 colon 99.4% | HT29 colon 102% | SNB-75 CNS 99.7% | SNB-19 CNS 98.2% | U251 CNS 94.5% | PC-3 prostate 95.9% | SK-MEL-5 melanoma 104% | UACC-62 melanoma 101% | LOX IMVI melanoma 104% | SK-MEL-28 melanoma 107%

CC(C)CCCC(=O)O
inactive: DU-145 prostate 111% | K-562 leukemia 135% | MALME-3M melanoma 98.5% | MDA-MB-231 breast 123% | RXF 393 renal 93% | SF-268 CNS 106% | SF-539 CNS 98.5% | UACC-257 melanoma 117% | M14 melanoma 119% | HT29 colon 104% | SNB-75 CNS 95.4% | U251 CNS 103% | PC-3 prostate 94.8% | SK-MEL-5 melanoma 97.2% | UACC-62 melanoma 107% | LOX IMVI melanoma 105% | SK-MEL-28 melanoma 99%

Nc1nc(N)c2cc(S(=O)(=O)c3cccc(C(F)(F)F)c3)ccc2n1
inactive: DU-145 prostate 48% | K-562 leukemia 17.7% | MALME-3M melanoma 63.8% | MDA-MB-231 breast 67.9% | RXF 393 renal 62.2% | SF-268 CNS 29.2% | SF-539 CNS 51.4% | UACC-257 melanoma 43.7% | M14 melanoma 44.5% | HCT-15 colon 33.2% | HT29 colon 22.9% | SNB-19 CNS 43.6% | U251 CNS 32.2% | PC-3 prostate 39.6% | SK-MEL-5 melanoma 28.3% | LOX IMVI melanoma 28.6% | SK-MEL-28 melanoma 69.9%

c1ccc(CN2COc3c(ccc4c3OCN(Cc3ccccc3)C4)C2)cc1
inactive: DU-145 prostate 25.3% | MALME-3M melanoma 28.4% | SF-268 CNS 15.1% | UACC-257 melanoma 12.1% | HCT-15 colon 28% | HT29 colon 27% | SNB-75 CNS 43.7% | PC-3 prostate 36.5% | SK-MEL-28 melanoma 34.1%
active: K-562 leukemia 3.62% | MDA-MB-231 breast 1.06% | SF-295 CNS 0.773% | SF-539 CNS -21.5% | M14 melanoma -0.269% | UACC-62 melanoma -39.1%

CC(=O)OCCO
inactive: DU-145 prostate 110% | K-562 leukemia 103% | MALME-3M melanoma 93.5% | MDA-MB-231 breast 121% | RXF 393 renal 105% | SF-268 CNS 106% | SF-539 CNS 104% | UACC-257 melanoma 102% | M14 melanoma 105% | HCT-15 colon 107% | HT29 colon 120% | SNB-75 CNS 84.7% | SNB-19 CNS 110% | PC-3 prostate 104% | SK-MEL-5 melanoma 102% | UACC-62 melanoma 108% | LOX IMVI melanoma 107% | SK-MEL-28 melanoma 100%

CCC/C=C(/C(C)=O)C(=O)OCC
inactive: DU-145 prostate 114% | K-562 leukemia 104% | MALME-3M melanoma 118% | MDA-MB-231 breast 105% | SF-268 CNS 84.5% | SF-295 CNS 282% | SF-539 CNS 117% | UACC-257 melanoma 81.2% | M14 melanoma 118% | HCT-15 colon 109% | HT29 colon 111% | SNB-75 CNS 89.2% | SNB-19 CNS 94.8% | U251 CNS 103% | PC-3 prostate 88.5% | SK-MEL-5 melanoma 112% | UACC-62 melanoma 95.1% | LOX IMVI melanoma 102% | SK-MEL-28 melanoma 122%

Cc1ccncc1C(N)=O
inactive: DU-145 prostate 106% | K-562 leukemia 101% | MALME-3M melanoma 106% | MDA-MB-231 breast 116% | SF-268 CNS 98.2% | SF-295 CNS 120% | SF-539 CNS 95.7% | UACC-257 melanoma 110% | M14 melanoma 103% | HCT-15 colon 96.6% | HT29 colon 105% | SNB-75 CNS 80.9% | U251 CNS 98.3% | SK-MEL-5 melanoma 100% | UACC-62 melanoma 95.8% | LOX IMVI melanoma 93.2% | SK-MEL-28 melanoma 114%

O=P(O)(O)OCC(O)CO (stereo not given)
inactive: DU-145 prostate 107% | K-562 leukemia 113% | MALME-3M melanoma 110% | MDA-MB-231 breast 111% | RXF 393 renal 107% | SF-268 CNS 108% | SF-539 CNS 105% | UACC-257 melanoma 102% | M14 melanoma 101% | HCT-15 colon 104% | HT29 colon 101% | SNB-75 CNS 84% | SNB-19 CNS 104% | U251 CNS 94% | PC-3 prostate 96.7% | SK-MEL-5 melanoma 102% | LOX IMVI melanoma 97.9% | SK-MEL-28 melanoma 98.2%

CN(C)/N=C/c1ccccc1O
inactive: DU-145 prostate 125% | K-562 leukemia 120% | MALME-3M melanoma 109% | MDA-MB-231 breast 106% | SF-268 CNS 106% | SF-295 CNS 112% | SF-539 CNS 94.6% | UACC-257 melanoma 109% | M14 melanoma 106% | HCT-15 colon 100% | HT29 colon 111% | SNB-75 CNS 87.8% | SNB-19 CNS 97.8% | U251 CNS 95.4% | PC-3 prostate 121% | SK-MEL-5 melanoma 103% | LOX IMVI melanoma 98.7% | SK-MEL-28 melanoma 111%

O=C(O)c1ccccc1NCc1ccco1
inactive: DU-145 prostate 118% | K-562 leukemia 104% | MALME-3M melanoma 108% | MDA-MB-231 breast 104% | SF-268 CNS 111% | SF-295 CNS 114% | SF-539 CNS 103% | UACC-257 melanoma 143% | M14 melanoma 102% | HCT-15 colon 108% | HT29 colon 98.7% | SNB-19 CNS 108% | U251 CNS 103% | PC-3 prostate 111% | SK-MEL-5 melanoma 100% | UACC-62 melanoma 101% | LOX IMVI melanoma 93.5%

CCCCCCCCCCC1CO1 (stereo not given)
inactive: DU-145 prostate 108% | K-562 leukemia 102% | MALME-3M melanoma 103% | MDA-MB-231 breast 111% | RXF 393 renal 103% | SF-268 CNS 106% | SF-539 CNS 105% | UACC-257 melanoma 96.4% | M14 melanoma 108% | HCT-15 colon 104% | HT29 colon 108% | SNB-75 CNS 94% | U251 CNS 97.8% | PC-3 prostate 102% | SK-MEL-5 melanoma 100% | UACC-62 melanoma 112% | LOX IMVI melanoma 102% | SK-MEL-28 melanoma 98.4%

COC(=O)CCCCC1=CCC2C(=O)C=C(O)C2C1 (stereo not given)
inactive: DU-145 prostate 104% | K-562 leukemia 90.9% | MALME-3M melanoma 106% | MDA-MB-231 breast 106% | RXF 393 renal 103% | SF-268 CNS 104% | SF-539 CNS 99.8% | M14 melanoma 109% | HCT-15 colon 96.3% | HT29 colon 104% | SNB-75 CNS 85.5% | SNB-19 CNS 104% | PC-3 prostate 92.5% | SK-MEL-5 melanoma 102% | UACC-62 melanoma 103% | LOX IMVI melanoma 97.5% | SK-MEL-28 melanoma 100%

Cc1ccc(Cl)cc1N1C(=O)CC(Sc2ccccc2N)C1=O (stereo not given)
inactive: DU-145 prostate 123% | K-562 leukemia 118% | MALME-3M melanoma 138% | MDA-MB-231 breast 108% | RXF 393 renal 92.5% | SF-295 CNS 111% | SF-539 CNS 105% | UACC-257 melanoma 88.4% | M14 melanoma 118% | HCT-15 colon 93.4% | HT29 colon 109% | SNB-75 CNS 65.5% | SNB-19 CNS 102% | U251 CNS 102% | PC-3 prostate 89.5% | SK-MEL-5 melanoma 110% | UACC-62 melanoma 95.8% | LOX IMVI melanoma 94.7% | SK-MEL-28 melanoma 92.5%

CN(C)c1nc2c([nH]1)c(=O)n(C)c(=O)n2C
inactive: DU-145 prostate 116% | K-562 leukemia 96.5% | MALME-3M melanoma 101% | MDA-MB-231 breast 107% | SF-268 CNS 105% | SF-295 CNS 104% | SF-539 CNS 107% | UACC-257 melanoma 87.8% | M14 melanoma 108% | HCT-15 colon 108% | HT29 colon 102% | SNB-75 CNS 102% | SNB-19 CNS 111% | U251 CNS 93.4% | PC-3 prostate 91.6% | SK-MEL-5 melanoma 101% | LOX IMVI melanoma 98.7% | SK-MEL-28 melanoma 110%

CC(CC(=O)c1ccccc1)c1ccccc1 (stereo not given)
inactive: DU-145 prostate 112% | K-562 leukemia 102% | MALME-3M melanoma 93% | MDA-MB-231 breast 119% | SF-268 CNS 110% | SF-295 CNS 95.8% | SF-539 CNS 105% | UACC-257 melanoma 94.1% | M14 melanoma 119% | HCT-15 colon 108% | HT29 colon 95.7% | SNB-75 CNS 104% | SNB-19 CNS 109% | PC-3 prostate 99.5% | UACC-62 melanoma 107% | SK-MEL-28 melanoma 101%

Nc1ccc(N=Nc2ccc(O)cc2)c(N)n1
inactive: DU-145 prostate 79.3% | K-562 leukemia 39.2% | MALME-3M melanoma 72% | MDA-MB-231 breast 73.7% | RXF 393 renal 91.6% | SF-268 CNS 73.1% | SF-539 CNS 66.5% | UACC-257 melanoma 97.9% | M14 melanoma 70.9% | HT29 colon 103% | SNB-75 CNS 82.5% | SNB-19 CNS 98.1% | U251 CNS 76.6% | PC-3 prostate 60.7% | SK-MEL-5 melanoma 73.3% | UACC-62 melanoma 41% | LOX IMVI melanoma 79.4% | SK-MEL-28 melanoma 89.2%
